97 molecules from PubChem BioAssay AID624330 (Southern Research Specialized Biocontainment Screening …, 2012) can be followed below.

The structures appear in SMILES notation. The whole screen tested about 340,000 compounds, of which about 2,100 (0.62%) were called active. Not all results are given here. Potency and affinity values are given separately. Unmarked numbers belong to inactive results.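 Rule for the calls: active = first-screen hits whose inhibition reached a set limit at any dose in the follow-up dose series; inconclusive = inhibition above the set first-screen limit but never retested; inactive = the rest.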

This test deals with Rac GTPase-activating protein 1 (Homo sapiens) (UniProt Q9H0H5). The test can be described thus: blockers of MgcRacGAP-driven Rac1 GTP hydrolysis – biochemical, ADP Hunter fluorescence, primary and confirmatory, confirmation (AID 624330).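 Note: fluorescence reports GDP produced by GAP-driven GTP hydrolysis.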 To be noted: MgcRacGAP-stimulated Rac1 GTP hydrolysis, at 30 µM, hits give high values, GST-tagged Rac1 F28L mutant substrate.
Sequence of Rac GTPase-activating protein 1 (Homo sapiens) (Q9H0H5 whole entry, looked up): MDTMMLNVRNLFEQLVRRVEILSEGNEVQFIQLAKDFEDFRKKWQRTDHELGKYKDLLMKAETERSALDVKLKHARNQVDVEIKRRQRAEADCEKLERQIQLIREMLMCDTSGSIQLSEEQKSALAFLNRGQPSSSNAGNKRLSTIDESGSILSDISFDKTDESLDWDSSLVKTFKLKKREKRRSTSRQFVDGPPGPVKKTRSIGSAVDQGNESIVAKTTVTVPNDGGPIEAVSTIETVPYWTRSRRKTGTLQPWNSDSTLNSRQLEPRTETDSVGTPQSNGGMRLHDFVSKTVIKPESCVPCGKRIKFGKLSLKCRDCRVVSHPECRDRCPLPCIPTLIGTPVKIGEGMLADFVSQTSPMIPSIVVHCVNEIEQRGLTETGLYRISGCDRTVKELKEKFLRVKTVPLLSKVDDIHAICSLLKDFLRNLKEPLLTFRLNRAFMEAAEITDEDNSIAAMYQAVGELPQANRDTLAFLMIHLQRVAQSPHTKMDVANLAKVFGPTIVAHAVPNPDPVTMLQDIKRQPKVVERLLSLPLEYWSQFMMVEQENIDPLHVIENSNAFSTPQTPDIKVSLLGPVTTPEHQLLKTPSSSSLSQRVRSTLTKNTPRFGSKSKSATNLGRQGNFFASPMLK
For `Cc1nnsc1C(=O)Nc1ccc(S(=O)(=O)N2CCCC(C)C2)cc1` (configuration not stated), the inhibition was -21.6%. As for `Cc1cc([N+](=O)[O-])nn1CC(=O)NCc1ccc(Cl)cc1`, the inhibition was 0.89%.

For `COC(=O)Cc1c(OC)ccn(CCc2c[nH]c3ccccc23)c1=O`, the inhibition is 8.25%. With `CN1C(=O)C(C)(C)c2cc(S(=O)(=O)N3CCCC(C(=O)NCc4ccc(F)cc4)C3)ccc21` (configuration not stated), the inhibition is 17.2%. As for `CCC(CC)C(=O)Nc1ccc(C(=O)Nc2cc(C)on2)cc1`, the inhibition is 5%.

With `COc1ccc(CNC(=O)C(=O)NCC2OCCCN2S(=O)(=O)c2cccs2)cc1` (configuration not stated), the inhibition was 8.22%.

Take `N#CC1=C(N)OC(c2ccccc2)=C(C#N)C1c1ccc2c(c1)OCO2` (configuration not stated): the inhibition was -0.39%.

`COc1cc(C2Nn3c(nnc3-c3ccccc3OC)S2)ccc1O` (configuration not stated): the inhibition is 3.42%. `CC(C)Cc1ccc(C(=O)NCCOc2ccccc2)o1`: the inhibition is 5.6%. In the case of `CNC(=O)c1c(NC(=O)c2ccc(S(=O)(=O)N3CC(C)OC(C)C3)cc2)sc2c1CCN(C(C)C)C2` (configuration not stated), the inhibition is 11.2%. `Cc1ccc(C(=O)NCC(=O)Nc2ncccc2C)s1`: the inhibition is -8.48%. In the case of `Cc1ccc(C(=O)Nc2ccncc2)cc1S(=O)(=O)N1CCOCC1`, the inhibition is 5.06%. As for `CCOc1ccc(CCN2C(=S)N([C@@H](CC(C)C)CN3CCCC3CN3C(=S)NC[C@@H]3Cc3ccc(O)cc3)C[C@@H]2Cc2ccccc2)cc1` (some centres not stated), the inhibition is -2.29%. As for `C[C@H](CO)N1C[C@H](C)[C@@H](CN(C)C(=O)c2ccccc2)OCc2cnnn2CCCC1=O`, the inhibition is 16.3%. On to `O=C(Nc1ccccc1O)c1ccc([N+](=O)[O-])cc1`, for which the inhibition was 6.91%. For the molecule `Oc1ccccc1N=Cc1ccc[nH]1`, the inhibition is 16.7%. For `O=C(CN1CCOCC1)Nc1ccc(-c2nc3ccccc3[nH]2)cc1` the value was 10.7%; for `CC(C)C[C@@H](C(=O)O)N(Cc1cccc(CN([C@@H](CC(C)C)C(=O)O)S(C)(=O)=O)c1)S(C)(=O)=O`, 9.29%. On to `CC1=C(C(=O)Nc2ccccc2C)C2(CCCC2)C(C(N)=O)C(=O)N1` (configuration not stated), for which the inhibition was -3.29%. `CCOC(=O)c1cnc2c(-c3ccccc3)cnn2c1C`: the inhibition was 8.8%. Consider `NC(=O)CSC1=N/C(=C\c2ccco2)C(=O)N1c1ccc(OC(F)F)cc1`, for which the inhibition is 9.08%. As for `CCNC(=O)CSC1=N/C(=C\c2ccc(O)c(OCC)c2)C(=O)N1c1ccc(OC(F)F)cc1`, the inhibition is 7.81%. `CCC(C)[C@H](NC(=O)N1CCN(C)CC1)C(=O)OC` (some centres not stated): the inhibition was 3.84%. For `Cc1ccc(C(=O)Nc2cccc(Oc3ccccc3)c2)o1`, the inhibition was 1.9%. As for `Cc1ccc2nc(Cc3ccc(N)cc3)[nH]c2c1`, the inhibition is 6.07%. Regarding `c1ccc2[nH]c(CCCc3nc4ccccc4[nH]3)nc2c1`, the inhibition is -1.49%. In the case of `Nc1ccc(C(=O)OCCCc2nc3cc4ccccc4cc3[nH]2)cc1`, the inhibition is 14.4%. Then `c1ccc(Cc2nc3ccccc3[nH]2)cc1`, with -0.91%; and `c1ccc2[nH]c(CCCCc3nc4ccccc4[nH]3)nc2c1`, with 7.39%; and `Nc1ccc(C(=O)OCCCc2nc3ccccc3[nH]2)cc1`, with 10%. Take `CCOCCCN(C(=O)CCC(=O)Nc1cc(C)on1)C(C(=O)NC(C)(C)C)c1ccccc1Cl` (configuration not stated): the inhibition is 5.98%. As to `COc1ccc(-c2c(NC(=O)CC(C)C)n(C)c3ccccc3c2=O)cc1OC`, the inhibition is 4.25%. As for `Cn1c(COc2ccc([N+](=O)[O-])cc2)nnc1SCC(=O)NCC1CCCO1` (configuration not stated), the inhibition was 5.87%. With `CCN(CC)CCCNc1nc2ccccc2[nH]1`, the inhibition was 7.22%. Then `CCN(CC)CCCNc1nc(-c2ccccc2)nc2ccccc12`, with 17.7%; and `CCCCCC(O)CCCC(=O)O` (configuration not stated), with 7.64%; and `CCCCCCCCCCCCCCC(O)C[N+](C)(CCO)CCO` (configuration not stated), with 20.8%.

Take `CCOc1ccc(-n2nc3c(SCCN4CCCC4)nnc(C)c3c2C)cc1`: the inhibition is 10.3%. As for `Oc1ccccc1Cc1c(O)ccc2ccccc12`, the inhibition was 23.7%.

As for `c1ccc2c(c1)ccc1ccccc12`, the inhibition was -3.62%. Turning to `c1ccc2c(c1)Nc1nccnc1S2`, the inhibition was 28.4%. As for `COc1ccc(N/C=C2/Sc3ccccc3NC2=O)cc1`, the inhibition was 17.3%.

For the molecule `Clc1cc2c(nn1)Nc1ccccc1S2`, the inhibition is 6.5%. As to `c1ccc2c(c1)Nc1cc3ccccc3cc1S2`, the inhibition was 14.6%. Regarding `FC(F)(F)c1cnc2c(c1)Nc1ccccc1S2`, the inhibition was 10.2%. For the molecule `COc1ccc2c(c1)S(=O)(=O)c1ccccc1N2`, the inhibition was 11.9%.

Turning to `Cn1c(N)c(C(=O)CSc2nnc(C3CC3)n2Cc2ccccc2)c(=O)[nH]c1=O`, the inhibition is 2.66%. Then `N#Cc1ccc(OCC(=O)N2CCN(S(=O)(=O)c3cccc(Cl)c3)CC2)cc1`, with -0.69%; and `COc1ccc(NC(=O)CN(C)C(=O)/C=C/c2cn(-c3ccccc3)nc2-c2ccc(C)cc2)cc1`, with 9.39%; and `CCOC(=O)Cc1csc(NC(=O)c2csc(C)c2)n1`, with 9.83%. `CCOc1ccccc1OCCOCCN1CCN(Cc2ccccc2)CC1`: the inhibition is 26.4%. Then `Cc1cc(OCCN2CCCC2)ccc1[N+](=O)[O-]`, with 19.6%; and `O=C(c1ccccc1)c1ccc(OCCOCCN2CCN(Cc3ccccc3)CC2)cc1`, with 25.1%. Take `Cc1cc(OCCN2CCC(Cc3ccccc3)CC2)ccc1[N+](=O)[O-]`: the inhibition was 22%. Consider `COc1cccc(NS(=O)(=O)c2c(C)nc3sccn3c2=O)c1`, for which the inhibition was 4.23%. Consider `CCc1cc(C(=O)NCC(c2ccco2)N2CCCCC2)sc1C` (configuration not stated), for which the inhibition is 5.34%.

Take `Cc1cccc(C(=O)OCC(=O)N2CCCCCC2)c1C`: the inhibition was 2.72%. On to `CCN(C[C@H]1N[C@@](Cc2ccccc2)(C(=O)OC)[C@H]2C(=O)N(Cc3ccccc3)C(=O)[C@@H]12)C(=O)Nc1ccc(C)cc1`, for which the inhibition is 4.71%. `CCOC(=O)c1ccc(NC(=S)N2CCC(C(N)=O)(N3CCCCC3)CC2)cc1`: the inhibition was -1.44%.

Regarding `CCN(CC)CCSc1nc(O)c(Cc2ccccc2)c(=O)n1-c1ccccc1`, the inhibition is 2.56%.

Consider `Cc1ccc(C(=O)NCCCN2CCOCC2)cc1S(=O)(=O)N1CCCCC1`, for which the inhibition is 1.84%. As for `Cc1ccccc1C(=O)NCC(=O)Nc1ccc(C)c(S(=O)(=O)N2CCCCCC2)c1`, the inhibition was -0.01%. As to `Cc1ccccc1NC(=O)C(=O)NCCCN1CCOCC1`, the inhibition was 4.72%. Turning to `CN(C)S(=O)(=O)c1cc(NC(=O)CN2CCOCC2)ccc1Cl`, the inhibition was 2.76%.

For `Cc1ccc(NC(=O)CN2CCOCC2)cc1S(=O)(=O)N1CCCCC1`, the inhibition was 7.06%.

Take `Cc1ccc(NC(=O)CCl)cc1S(=O)(=O)N1CCCCCC1`: the inhibition is 4.4%. For `CCN1CCN(CC(=O)Nc2ccc(Cl)c(S(=O)(=O)N(C)C)c2)CC1` the value was 28.1%; for `O=C(CNCCN1CCOCC1)Nc1ccccc1Sc1ccccc1`, 24.9%. Consider `CC(Oc1cccc(Cl)c1)C(=O)N1CCN(c2ncccn2)CC1` (configuration not stated), for which the inhibition is 3.63%. For `O=C(Nc1ccccc1C(=O)O)c1cc(S(=O)(=O)N2CCOCC2)cs1` the value was 3.51%; for `Cc1ccc(/C=N/N2CCN(C3c4ccccc4-c4ccccc43)CC2)o1`, 8.36%; for `COc1ccc(N2CCN(C(=O)c3cc4c(s3)CCCCC4)CC2)cc1`, 14.7%. On to `COCCn1c(SCC(=O)N2CCCCCC2)nnc1-c1ccco1`, for which the inhibition was 3.7%. In the case of `CCC(CNC(=O)c1c(C)nn(-c2ccccc2)c1Cl)c1ccccc1` (configuration not stated), the inhibition is -0.7%. Turning to `Cc1ccc(S(=O)(=O)N2CCCCC2)cc1C(=O)N(C)CCOc1ccccc1`, the inhibition is 8.29%. Regarding `O=C(Cn1cnc2c(nnn2-c2ccc(F)cc2)c1=O)NCC1CCCO1` (configuration not stated), the inhibition was 8.9%.

As for `COc1cc(-c2csc(CCn3nc(C)cc3C)n2)cc(OC)c1OC`, the inhibition was 4.55%. Turning to `Cc1cc(C)n(CCc2nc3c4ccccc4n(CC#N)c(=O)n3n2)n1`, the inhibition was 3.22%.

With `COC(=O)C1CCN(S(=O)(=O)Cc2ccccc2Cl)CC1`, the inhibition was 7.49%. Regarding `COc1cc2c(cc1OC)C1(CCCC1)CNC2C` (configuration not stated), the inhibition is 1.49%. For `COc1cc(OC)c(OC)cc1C#N` the value was 2.13%; for `O=C(Nc1ccc(F)cc1)C(NC1CCCCC1)c1ccccc1` (configuration not stated), 9.33%; for `COc1ccc(C2=NS(=O)(=O)N(C)C(C(=O)N3CCCCC3C)=C2)cc1` (configuration not stated), 2.61%. Consider `COc1ccc(C(C)C)cc1S(=O)(=O)Nc1ccccn1`, for which the inhibition is -2.56%. Take `COc1ccc(N(C(=O)c2ccncc2)S(=O)(=O)c2cccs2)cc1`: the inhibition was 5.29%. Turning to `COc1ccc(C(=O)N(c2ccc(OC)cc2)S(=O)(=O)c2cccs2)cc1`, the inhibition was 3.2%. Take `O=C(Nc1ccc(-c2nc3ccccc3[nH]2)cc1)c1ccc2c(c1)OCO2`: the inhibition was 0.3%. For `COc1ccccc1C1C2=C(N=C3SCC(=O)N31)c1ccccc1CC2` (configuration not stated) the value was 7%.

In the case of `CCOC(=O)c1cc(-c2ccccc2)nn1CCC#N`, the inhibition is 8.67%. `COc1ccc(OCc2nn3c(Cn4cnc5ccccc54)nnc3s2)cc1`: the inhibition is 19.9%. `Cc1ccnc(SCc2cn3c(C)cccc3n2)n1`: the inhibition was 0.6%. As for `COc1ccc(/C=C/C(=O)OCC(=O)NCCC2=CCCCC2)cc1OC`, the inhibition was 4.2%. In the case of `COc1ccc(/C=C/C(=O)OCC(=O)NC2CCS(=O)(=O)C2)cc1` (configuration not stated), the inhibition was -1.92%.

For the molecule `COc1cc(/C=C/C(=O)OCC(=O)NC2CCCCCCC2)ccc1O`, the inhibition was 26.5%. Then `COc1cc(/C=C/C(=O)OCC(=O)NC2CCS(=O)(=O)C2)ccc1OC(F)F` (configuration not stated), with 2.44%. For the molecule `COc1cccc(/C=C/C(=O)OCC(=O)NCC2CCCCC2)c1OC`, the inhibition is -1.97%. For `COc1cc(/C=C/C(=O)OCC(=O)NCCC2=CCCCC2)cc(OC)c1OC` the value was -10.3%.

In general, inhibition refers to the drop in the measured response relative to a control, in per cent.
